Here are results for 15 compounds from PubChem BioAssay (NCI).

Some test systems named below: NCI-H23 lung; NCI-H322M lung; HOP-62 NSCLC; NCI-H460 lung; HOP-92 NSCLC; NCI-H522 lung; A549/ATCC NSCLC; 786-0 renal; COLO 205 colon; NCI-H226 lung.
Holding throughout (experiment): NCI-60 one-dose screen, 48 h (100 = growth as untreated, 0 = no growth, -100 = all killed)
Conditions in all cases: 10 µM unless noted

This is part of a sample that, as a whole, favours compounds with a hit. Of some 83,000 tested, about 20% had one in any assay.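 Results are percent growth after 48 hours of single-concentration exposure. 100 means growth as in untreated cells, lower positive values show inhibition; negative values down to -100 show cell death.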 Values without a mark were called inactive. Activity calls are given as the source filed them. How the source made its calls: active means growth percent below 10; inactive means the rest.

Take `CC1(c2cc3cc(Cl)ccc3oc2=O)NC(=O)c2c(/C=C/C(=O)OC3CC4CCC3(C)C4(C)C)cccc2N1` (configuration not stated): the growth with NCI-H23 lung was 63.4%; in the experiment with NCI-H322M lung, 70.5%; in the experiment on HOP-62 NSCLC it was 71.5%; in the experiment on NCI-H460 lung it was 67.2%; with HOP-92 NSCLC it was 40.8%; with NCI-H522 lung, 36.8%. Moreover, the growth in the experiment on A549/ATCC NSCLC was 41.7%; in the experiment with 786-0 renal it was 69.9%; with COLO 205 colon, 48.8%.

In the case of `S=c1c2ccccc2nc2n1CCc1c-2[nH]c2ccccc12`, the growth was 62% with NCI-H23 lung; 60.6% in the experiment on NCI-H322M lung; 38.5% with HOP-62 NSCLC; 71.2% in the experiment on NCI-H460 lung; 25.2% in the experiment with HOP-92 NSCLC; 56.7% in the experiment with NCI-H522 lung. The growth in the experiment on A549/ATCC NSCLC is 68.2%; in the experiment on 786-0 renal, 46.9%.

As for `C=C1CCC2C3(C)COC(c4ccco4)OC3CCC2(C)C1CC(Sc1ccccc1)C1=CCOC1=O` (configuration not stated), the growth in the experiment with NCI-H23 lung was 64.8%; in the experiment with NCI-H322M lung it was 92.2%; in the experiment on HOP-62 NSCLC it was 100%; with NCI-H460 lung, 105%; in the experiment on NCI-H522 lung, 7.02% (active); with A549/ATCC NSCLC, 53.7%. Besides, the growth in the experiment on 786-0 renal was 62.7%; in the experiment with COLO 205 colon, 98%.

With `Cc1ccc([C@H]2C(C(=O)c3ccc(Cl)cc3)C3(N[C@@H]2c2ccccc2)C(=O)Nc2ccccc23)cc1` (some centres not stated), the growth with NCI-H23 lung was 44.1%; in the experiment on NCI-H322M lung, 55.4%; in the experiment on HOP-62 NSCLC, 44%; in the experiment with NCI-H460 lung, 45.8%; in the experiment on HOP-92 NSCLC, -3.21% (active); with NCI-H522 lung it was 12.9%. For the same compound, the results for the growth in the experiment on A549/ATCC NSCLC, in the experiment on 786-0 renal and in the experiment on COLO 205 colon were 25.9%, 33.4% and 19.2%, respectively.

Regarding `CC(C)c1ccc2c(N)c(C(=O)Nc3cccc(C(F)(F)F)c3)sc2n1`, the growth in the experiment with NCI-H23 lung is 90.5%; in the experiment with NCI-H322M lung, 81.2%; in the experiment on HOP-62 NSCLC, 62.6%; with NCI-H460 lung, 67.7%; in the experiment on HOP-92 NSCLC, 82.7%; in the experiment on NCI-H522 lung, 48.8%. Further, the figures for the growth in the experiment with A549/ATCC NSCLC, in the experiment with 786-0 renal and in the experiment with COLO 205 colon were 78.8%, 67.9% and 48.2%, respectively.

Consider `CC(C)Sc1nc(NCCc2c[nH]c3ccccc23)c(C#N)c(-c2ccccc2)n1`, for which the growth in the experiment on NCI-H23 lung is 17.9%; with NCI-H226 lung it was 33.8%; with HOP-62 NSCLC, 31.9%; with HOP-92 NSCLC it was 4.4% (active); in the experiment with NCI-H522 lung it was 25.4%; in the experiment with A549/ATCC NSCLC, 39.6%. For the same compound, in the experiment with 786-0 renal, the growth was 1.53% (active).

For the compound `Cc1ccc([C@H]2C(C(=O)c3ccc(Cl)cc3)C3(N[C@@H]2c2ccccc2)C(=O)Nc2ccc(Br)cc23)cc1` (some centres not stated), the growth with NCI-H23 lung is 61.4%; in the experiment with NCI-H322M lung it was 69.1%; with HOP-62 NSCLC it was 69.9%; in the experiment with NCI-H460 lung, 55.6%; in the experiment on HOP-92 NSCLC, 21.9%; in the experiment on NCI-H522 lung, 46.5%. In addition, the growth with A549/ATCC NSCLC was 38.4%; with 786-0 renal, 45.8%; with COLO 205 colon it was 49.3%.

As to `O=C1CC(Sc2n[nH]c(-c3ccncc3)n2)C(=O)N1c1ccc(Br)cc1` (configuration not stated), the growth in the experiment with NCI-H23 lung was 104%; with NCI-H322M lung, 104%; with HOP-62 NSCLC, 98.9%; in the experiment on NCI-H460 lung it was 117%; with NCI-H522 lung it was -33.6% (active); in the experiment on A549/ATCC NSCLC it was 106%. Further, the growth was 106% with 786-0 renal and 116% in the experiment with COLO 205 colon.

With `Cc1ccccc1[C@H]1C(C(=O)c2ccc(Cl)cc2)C2(N[C@@H]1c1ccccc1)C(=O)Nc1ccc(Br)cc12` (some centres not stated), the growth in the experiment with NCI-H23 lung was -3.76% (active); in the experiment on NCI-H226 lung it was 25.5%; in the experiment with HOP-62 NSCLC, 31.6%; with NCI-H460 lung, 3.51% (active); in the experiment with HOP-92 NSCLC, -21.3% (active); in the experiment on NCI-H522 lung, -17.6% (active). The growth was 2.73% (active) in the experiment on A549/ATCC NSCLC, -40.5% (active) in the experiment on 786-0 renal and -34.5% (active) in the experiment with COLO 205 colon.

With `COc1cc2c(c(OC)c1OC)C(=O)CC(c1cccc(NC(=O)c3cccc(NC(=O)[C@H](C)NC(=O)OC(C)(C)C)c3)c1)O2` (some centres not stated), the growth with NCI-H23 lung is 70.4%; with NCI-H322M lung, 105%; in the experiment with HOP-62 NSCLC, 73.6%; with NCI-H460 lung it was 76.1%; in the experiment with HOP-92 NSCLC it was 74.4%; in the experiment on NCI-H522 lung it was 21%. Moreover, the values for the growth in the experiment on A549/ATCC NSCLC and with 786-0 renal were 59.9% and 86.4%, respectively.

Regarding `COc1cc(NC(=O)c2cccc(C3CCc4c(cc(OC)c(OC)c4OC)O3)c2)cc(OC)c1OC` (configuration not stated), the growth is 36.9% with NCI-H23 lung; 39.2% in the experiment on NCI-H322M lung; 30.6% with HOP-62 NSCLC; 29.1% in the experiment on NCI-H460 lung; 52.4% with HOP-92 NSCLC; -9.86% (active) with NCI-H522 lung. The figures for the growth in the experiment on A549/ATCC NSCLC, in the experiment on 786-0 renal and in the experiment with COLO 205 colon were 19.5%, 24.3% and 3.7% (active), respectively.

For `S=C(Nc1ccccc1)Nc1ccc(OCc2nc3ccccc3[nH]2)cc1`, the growth in the experiment with NCI-H23 lung is 37%; in the experiment on NCI-H322M lung it was 63.6%; in the experiment with HOP-62 NSCLC, 43.6%; with NCI-H460 lung it was 31.3%; in the experiment with HOP-92 NSCLC, 74.8%; in the experiment with NCI-H522 lung, 2.87% (active). In addition, the results for the growth in the experiment on A549/ATCC NSCLC, in the experiment with 786-0 renal and in the experiment on COLO 205 colon were 31%, 31.8% and 32.9%, respectively.

Regarding `C=CC(=O)Nc1ccc(C)c(Oc2ccc(Cl)cc2)c1`, the growth was 55.9% with NCI-H23 lung; 48.4% in the experiment with NCI-H322M lung; 63% with HOP-62 NSCLC; 20.5% in the experiment with NCI-H460 lung; 3.62% (active) in the experiment with NCI-H522 lung; 47.2% in the experiment on A549/ATCC NSCLC. Also, the growth in the experiment on 786-0 renal is 55.1%; with COLO 205 colon, 55.7%.

For `CC(=O)Nc1ccc(-n2cnc3ccc(-c4ccc(O)cc4)cc32)cc1`, the growth is 41.3% in the experiment on NCI-H23 lung; 52.5% with NCI-H226 lung; 53% with HOP-62 NSCLC; 38.7% in the experiment on NCI-H460 lung; 66% with HOP-92 NSCLC; 44% in the experiment with A549/ATCC NSCLC. Further, the growth with 786-0 renal was 48.5%; with COLO 205 colon it was 123%.

`COc1ccccc1C(=O)NN1C(=O)/C(=C/C2=Cc3ccccc3OC2)SC1=S`: the growth with NCI-H23 lung is 106%; with NCI-H322M lung, 99.4%; in the experiment with HOP-62 NSCLC, 106%; in the experiment with NCI-H460 lung, 120%; in the experiment with HOP-92 NSCLC it was 86.6%; in the experiment on NCI-H522 lung, 97.9%. Besides, the growth is 103% in the experiment on A549/ATCC NSCLC, 104% in the experiment with 786-0 renal and 119% with COLO 205 colon.
